p53 reactivator = mutant p53 re-activation in reporter cells. Potency, µM (highest dose often 92.2 µM), inactives show at the top dose activity change, positive = activation, usual class: activators. H1299 p53-A138V BP100-luciferase reporter, luminescence, 24 h. 320,000 compounds, 0.063% hits; also: potency is read from the fitted curve at half-maximal effect; % of control where 0% means no effect; nearly all actives have a fitted effect of over 45% in size
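H1299 (p53-null), stable ts p53-A138V + BP100-Luc; 1000 cells/well, Opti-MEM/10% FBS; cpd 4 pt, 1:5; 24 h, 37 deg C, 5% CO2; detection reagent 10 min RT; luminescence.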
TRPV1 PAM = human TRPV1 potentiation | potentiation, % at 8.33 µM | AID 540277 | TRPV1-expressing cells, Fluo-8 calcium influx, capsaicin EC20 potentiation | 320,000 compounds, 0.02% hits; in the data active = potentiation above about 80%; inconclusive = between about 30% and that limit; also: 0% is about no effect
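Fluo-8 calcium influx in TRPV1-expressing cells, kinetic read (ex 480/em 520 nm). Compound added and read 3 min for agonist activity, followed by capsaicin at EC20 final and 2 min further read for enhancement.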
KCNH2 3.1 block = KCNH2 3.1 (human) potassium channel inhibition | U2OS KCNH2 3.1, thallium flux FluxOr; hits give low values | activity change, % (tested at about 1.8 µM) | AID 720553 | 340,000 compounds, 0.95% hits;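 active = maximum activity change below -70%; inconclusive = maximum activity change from -70% to -50%; inactive = maximum activity change above -50%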;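 also: thallium influx rate constant from kinetic fluorescence after stimulation buffer; % is scaled to controls: 0 for no effect and ±100 for the full control effect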
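Normalized rate constant (relative to positive and negative DMSO controls) derived from a 2 min kinetic fluorescence read after stimulation; U2OS cells expressing the 3.1 isoform via virus at 1.77 x 10^8 /mL.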
hERG WT inh = KCNH2 (human, wildtype) channel inhibition; Q12809; U2OS, BacMam KCNH2, thallium flux FluxOr; hits give low values; activity change, % at 1.84 µM; 340,000 compounds, 0.37% hits; AID 720551;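 active = maximum activity change below -70%; inconclusive = maximum activity change between -70% and -50%; inactive = maximum activity change above -50%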; also: % is scaled to controls: 0 for no effect and ±100 for the full control effect
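U2OS cells were transduced with wild-type KCNH2 virus (2.03 x 10^8 / mL) for 4 h at room temperature, then cultured overnight at 37 C. Thallium flux was read with FluxOr dye. Rate constants were normalized to DMSO controls.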
ClpP mod = qHTS Assay for Activators of ClpP; purified B. subtilis ClpP, FRET peptide cleavage, 20 min; ATP-dependent Clp protease proteolytic subunit (Bacillus subtilis (strain 168)), P80244; Potency, µM (highest dose often 57.5 µM), for the others: top-dose activity change, negative = active; 340,000 compounds, 1.9% hits; AID 651965, 2013; active = well fitted falling curve with a large enough effect; inconclusive = small, poorly fitted or top-dose-only effect; inactive = no such curve, though single readings can be large or run the other way; also: potency is read from the fitted curve at half-maximal effect; the source files actives as falling curves though it sought activators and does not explain the sign; nearly all actives have a fitted effect of over 65% in size
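FRET quenching reversal measured ClpP activation: 10 microg/mL B. subtilis ClpP at pH 8 with the FRET-FV decapeptide, read at 430 nm after 320 nm excitation. The 20-min minus 0-min signal was scaled between DMSO/no-enzyme wells and ADEP (5.8 microM final).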
TRPV1 ag = activates the human vanilloid receptor TRPV1 | Q8NER1 | TRPV1-expressing cells, Fluo-8 calcium influx, agonist mode | activation, % at 8.33 µM | 320,000 compounds, 0.19% hits; in the data active = activation above about 80%; inconclusive = between about 30% and that limit; also: 0% is about no effect
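Fluo-8 calcium influx in TRPV1-expressing cells, kinetic read (ex 480/em 520 nm). Compound added and read 3 min for agonist activity, followed by capsaicin at EC20 final and 2 min further read for enhancement.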
ClpP inh valid = Bacillus subtilis ClpP inhibition, validated hit | shares compounds with ClpP mod | purified B. subtilis ClpP, FRET-FV substrate cleavage, 20 min | Potency, µM (titrated, usually from 57.5 µM), for inactives: top-dose activity change, negative = inhibition, hits mostly inhibitors | 470 compounds, 40% hits; also: potency is read from the fitted curve at half-maximal effect; % is scaled to controls: 0 for no effect and ±100 for the full control effect; nearly all actives have a fitted effect of over 70% in size
* = called active by the depositor; ? = inconclusive; / = no result given. Shown are actives, neighbours in structure and some others; about 2.6% of the full set was active somewhere. Unless noted, calls follow the shape of the dose curve; as a rule, active = well fitted curve in the direction sought with a large enough effect; inconclusive = small, poorly fitted or top-dose-only effect, or another doubt; inactive = no such curve, though single readings can be large; an effect the other way counts as inactive or inconclusive.

SMILES | p53 reactivator | TRPV1 PAM | KCNH2 3.1 block | hERG WT inh | ClpP mod | TRPV1 ag | ClpP inh valid
COc1cccc(-c2cn3c(n2)sc2cc(C(=O)NC4CCCCCC4)ccc23)c1 | / | / | / | / | 4µM* | / | 24µM*
Cc1cc(C)n2nc(NCc3ccccc3)nc2n1 | / | 8 | -34 | -3 | 10µM* | 1 | 24µM*
CCCCC(=O)Nc1cc2nn(-c3ccc(OC)cc3)nc2cc1C | ? | -5 | -4 | -28 | 1µM* | 0 | 24µM*
Oc1ccc(/C=C/c2ccc(/C=C/c3ccc(O)cc3)c(Br)c2)cc1 | / | / | / | / | / | / | -19%
Cc1cc(S(=O)(=O)Nc2ncnc3sccc23)ccc1F | / | / | -6 | 17 | -1% | / | /
CCOc1cc(C2NN=C(c3ccccc3)S2)ccc1OCc1ccccc1Cl (configuration not stated) | 19% | -17 | -2 | 5 | 3.5µM* | 8 | ?
Clc1ccc2c(c1)C(N1CCNCC1)Cc1ccccc1S2 (configuration not stated) | -22% | 14 | -14 | 12 | -8% | 0 | /
Cc1ccccc1C(=O)Nc1cccc(NC(=O)c2ccc(-c3ccc(Br)cc3)o2)c1 | 5% | 10 | -49 | 1 | 139% | -2 | ?
CCc1ccc(CNC(=O)Cn2nc(-c3ccccc3)ccc2=O)cc1 | 2% | 12 | -26 | 1 | 4µM* | -2 | -2%
COc1ccc(CCNCC(=O)Nc2ccc(C)c(S(=O)(=O)N(C)C)c2)cc1OC | -2% | / | 2 | -1 | -2% | / | /
COc1ccc(C(=O)Nc2ccccc2N2CCN(C(=O)C(C)C)CC2)cc1Cl | -5% | -11 | -3 | -4 | 2% | ? | /
NC(=O)c1ccccc1NS(=O)(=O)Cc1ccccc1 | 7% | -12 | -8 | 3 | 7.9µM* | -3 | 22µM*
CCCC(=O)Nc1cccc(NC(=O)c2ccc([N+](=O)[O-])cc2Cl)c1 | -11% | -24 | -14 | 6 | 1% | -3 | /
O=C(NCCCN1CCCC1=O)C1CCN(S(=O)(=O)N2CCOCC2)CC1 | 5% | 7 | 1 | 14 | 10µM* | -2 | 0%
CC(C)(C)N1C(=O)c2ccccc2NC(=O)C1C(=O)NCCc1ccccc1 (configuration not stated) | / | / | / | / | -3% | / | /
Cc1c(C(=O)Nc2ccc(-c3nc4cc(Cl)ccc4o3)cc2)oc2ccccc12 | / | / | / | / | 8.9µM* | / | 15µM*
COc1cccc(NC(=O)Cn2c(-c3cncs3)nc3ccccc32)c1 | -6% | 27 | -40 | 2 | 8.9µM* | 0 | -7%
CC(=O)Nc1ccc2nc(-c3ccccc3)cn2c1 | ? | -4 | 10 | -8 | 3.5µM* | 1 | 22µM*
CCc1ccc(NC(=O)c2sc3nc(C)c(C(=O)Nc4ccc(C)cc4C)c(-c4ccco4)c3c2N)cc1 | / | / | / | / | -2% | / | /
COc1ccc(-c2cc3nc4n(c(=O)c3s2)CCC4)cc1 | 18% | -10 | 3 | -4 | 106% | 13 | 1.9µM*
O=C(Nc1ccccc1OC(F)F)c1oc2ccccc2c1COc1ccccc1 | -4% | -3 | -14 | 3 | 289% | 2 | 19µM*
CCCCN(C)C(=O)c1ccc(Nc2nc(C(N)Cc3ccc(C(F)(F)F)cc3)cs2)nc1 (configuration not stated) | / | / | / | / | -13% | / | /
Cc1nc2ccc(-c3nc4ccccc4o3)cc2[nH]1 | ? | -19 | -4 | -14 | 3.2µM* | ? | 15µM*
CCC(=O)Nc1cc2nn(-c3ccc(OC)cc3)nc2cc1C | ? | -1 | 6 | -2 | 2.8µM* | 2 | 19µM*
O=C(Nc1ccc2c(c1)Cc1ccccc1-2)c1ccncc1 | 27% | -12 | -12 | -9 | 10µM* | 81* | -6%
COc1ccc(NC(=O)C2(C)CCN2Cc2ccc(OC(F)(F)F)cc2)cc1OC (configuration not stated) | / | / | / | / | 1% | / | /
